Screens deposited in PubChem by National Center for Advancing Translational Sciences (NCATS).
Shown is part of a subset that was picked to be rich in hits.
HT1080 IDH1KD tx: toxicity to HT-1080 IDH1 knockdown cells (counter line) | AID 686971 | HT-1080 IDH1 knockdown viability, ATP luminescence, 48 h | 360,000 compounds, 2% hits | Potency, µM (titrated, usually from 46.1 µM), without a hit: at the highest dose activity, negative = toxicity, usual class: cytotoxic;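 note: potency is the fitted concentration of half-maximal effect; 0% = DMSO wells and -100% = cell-free medium wells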
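IDH1KD HT-1080 cells, 750/well, RPMI + 5% FBS; compound pinned after 2 h settling; 48 h, 37 °C; CellTiter-Glo luminescence; % activity normalised to DMSO and no-cell wells; curves fitted, classed by r2 and efficacy.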
ALOX12 inh: blocks human arachidonate 12S-lipoxygenase | AID 1671190 | 580,000 compounds, 1.1% hits | Potency, µM (titrated, usually from 108 µM), for the others: at the highest dose activity change, negative = inhibition, most hits filed as inhibitors | purified 12hLO, xylenol orange hydroperoxide absorbance; note: potency is the fitted concentration of half-maximal effect
Target sequence (P18054 whole entry, looked up): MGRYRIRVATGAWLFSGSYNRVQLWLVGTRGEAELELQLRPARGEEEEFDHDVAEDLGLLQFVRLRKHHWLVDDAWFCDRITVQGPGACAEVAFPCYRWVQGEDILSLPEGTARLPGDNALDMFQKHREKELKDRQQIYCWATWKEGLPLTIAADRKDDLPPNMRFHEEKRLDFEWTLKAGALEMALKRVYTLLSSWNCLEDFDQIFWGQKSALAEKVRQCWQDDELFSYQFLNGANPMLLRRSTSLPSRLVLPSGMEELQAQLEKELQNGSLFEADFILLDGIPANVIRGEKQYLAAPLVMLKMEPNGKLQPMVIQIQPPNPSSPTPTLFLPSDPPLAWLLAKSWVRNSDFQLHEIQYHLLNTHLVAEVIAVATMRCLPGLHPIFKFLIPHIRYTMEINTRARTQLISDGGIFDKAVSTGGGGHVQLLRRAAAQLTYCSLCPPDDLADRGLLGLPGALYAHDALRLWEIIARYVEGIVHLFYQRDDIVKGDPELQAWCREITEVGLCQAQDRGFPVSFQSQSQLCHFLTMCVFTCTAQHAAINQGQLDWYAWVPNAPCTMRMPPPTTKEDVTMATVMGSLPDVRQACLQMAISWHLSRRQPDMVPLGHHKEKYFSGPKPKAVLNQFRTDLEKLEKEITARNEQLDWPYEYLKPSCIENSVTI
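Purified human 12hLO at 150 nM in 25 mM Hepes, 0.01% Triton X-100, pH 7.0, preincubated 15 min at room temperature with compound. Reaction started with 40 uM arachidonic acid, 30 min at room temperature. Hydroperoxide measured by Fe-xylenol orange, 573/405 nm absorbance ratio.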
IL-1B inflam inh: inflammasome signaling inhibition, IL-1 beta readout; THP-1 LPS/ATP IL-1B secretion, AlphaLISA, 16 h; hits give low values; activity change, % at 57.5 µM; 360,000 compounds, 4.7% hits; AID 743279; in the data active = activity change below about -50%; inconclusive = mostly about -30% to -49%
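Secreted IL-1B measured by AlphaLISA bead assay after 16 h compound exposure of THP-1 cells; compounds (final up to 57.5 uM) added 1 h before LPS (250 ng/mL) and ATP (1.25 mM) stimulation; lower signal means less secretion.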
DT40 TDP1 CPT: growth inhibition of DT40 Tdp1-/-;hTDP1 cells with camptothecin (screen for TDP1 inhibitors); chicken DT40 Tdp1-/-;hTDP1 cells + 20 nM CPT, ATP luminescence, 48 h; Potency, µM (top dose mostly 46.2 µM), inactives show at the top dose activity change, negative = growth inhibition, most hits filed as inhibitors; 420,000 compounds, 12% hits; AID 686979; note: potency is the fitted concentration of half-maximal effect; nearly all actives have a fitted effect of over 55% in size
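Cell growth measured by CellTiter-Glo luminescence after a minimum 48 h, 37 C compound exposure with 20 nM CPT in Tdp1-knockout DT40 cells stably expressing hTDP1, seeded 400/well; qHTS titration format.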
DT40 TDP1 no CPT: qHTS for Inhibitors of human tyrosyl-DNA phosphodiesterase 1 (TDP1): qHTS in cells in absence of CPT; DT40 Tdp1-/- hTDP1 cells, no CPT, ATP luminescence, 48 h; Potency, µM (top dose mostly 46.2 µM), without a hit: at the top dose activity change, negative = growth inhibition, actives largely listed as inhibitors; 420,000 compounds, 15% hits; note: potency is the fitted concentration of half-maximal effect; nearly all actives have a fitted effect of over 55% in size
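Camptothecin absent (DMSO only). Human TDP1-complemented DT40 knockout cells, 400 cells/well, 37 °C for minimum 48 hr; ATP measured via CellTiter-Glo, 30 min dark incubation, luminescence.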
HT1080NT lethal: kills 2HG-producing HT-1080-NT fibrosarcoma cells; HT-1080-NT fibrosarcoma viability, CellTiter-Glo ATP luminescence, 48 h; Potency, µM (doses to about 46.1 µM), without a hit: at the highest dose activity, negative = less viability, usual class: cytotoxic; 360,000 compounds, 1.6% hits; AID 686970;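 note: NT is the 2HG producing partner of a matched IDH1 knockdown line; potency is the fitted concentration of half-maximal effect; 0% = DMSO-treated cells and -100% = media-only wells without cells; nearly all actives have a fitted effect of over 55% in size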
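Compounds were tested in concentration-response format on HT-1080-NT cells for 48 hours at 37 degrees C. Cell viability came from CellTiter-Glo luminescence; curves were classified by r2, response magnitude and activity.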
* = called active by the depositor. Unless noted, calls come from the whole dose curve; as a rule, active = well fitted curve in the direction sought with a large enough effect; inconclusive = small, poorly fitted or top-dose-only effect, or another doubt; inactive = no such curve, though single readings can be large; an effect the other way counts as inactive or inconclusive. Unless noted, % is set by controls: 0 for no effect and ±100 for the full control effect.

Screening Cc1cc(NCc2ccc(Cl)cc2)n2cnnc2n1 returned ALOX12 inh -8%, DT40 TDP1 CPT 21µM* and DT40 TDP1 no CPT 8.2µM*.
`COc1ccc(Br)cc1C(=O)Nc1cccc(NC(=O)c2ccco2)c1` gave HT1080 IDH1KD tx -10%, ALOX12 inh 0%, IL-1B inflam inh -21, DT40 TDP1 CPT inconclusive, DT40 TDP1 no CPT 18µM* and HT1080NT lethal -18%.
Screening Cc1cc(C)n(CC(=O)N2CCC3(CC2)CC(N2CCN(C(C)C)CC2)CCO3)n1 (stereo unspecified) returned ALOX12 inh 18%.
`COc1c(OC(C)=O)ccc(/C=C/c2ccc3ccccc3n2)c1[N+](=O)[O-]` gave HT1080 IDH1KD tx inconclusive, ALOX12 inh -17%, IL-1B inflam inh -5, DT40 TDP1 CPT inconclusive, DT40 TDP1 no CPT inconclusive and HT1080NT lethal inconclusive.
CC1CCN(CC2CCCN2)CC1 (stereo unspecified) was read as ALOX12 inh -25%.
Screening O/N=C1\CC/C(=N\O)c2nn(-c3ccc(Cl)cc3Cl)nc21 returned HT1080 IDH1KD tx -18%, ALOX12 inh 17%, IL-1B inflam inh -51*, DT40 TDP1 CPT 26µM*, DT40 TDP1 no CPT inconclusive and HT1080NT lethal -23%.
For O=C(Nc1ccccc1F)c1ccc(COc2ccc(Cl)cc2Cl)o1 the results were HT1080 IDH1KD tx -4%, ALOX12 inh -11%, IL-1B inflam inh -22, DT40 TDP1 CPT 0%, DT40 TDP1 no CPT -25% and HT1080NT lethal -4%.
For CCOC(=O)C1(Cc2cccc(OC)c2)CCN(Cc2ccccc2OC)CC1 the results were HT1080 IDH1KD tx inconclusive, ALOX12 inh 2%, IL-1B inflam inh -5, DT40 TDP1 CPT -25%, DT40 TDP1 no CPT inconclusive and HT1080NT lethal inconclusive.
Screening CCOC(=O)c1sc(NC(=O)c2cccs2)cc1C returned HT1080 IDH1KD tx inconclusive, ALOX12 inh 0%, IL-1B inflam inh inconclusive, DT40 TDP1 CPT inconclusive, DT40 TDP1 no CPT inconclusive and HT1080NT lethal -26%.
`COC(=O)CCC(=O)OC1(C)C(=O)C2=CN(Cc3ccccc3)C(c3ccc(OC)cc3)=CC2=C(Br)C1=O` (stereo unspecified) gave HT1080 IDH1KD tx 0%, ALOX12 inh inconclusive, IL-1B inflam inh 3, DT40 TDP1 CPT -15%, DT40 TDP1 no CPT -3% and HT1080NT lethal 2%.
Screening CC(C)CN(CC(C)C)c1ccc(/C=N/n2cnnc2)cc1[N+](=O)[O-] returned HT1080 IDH1KD tx -1%, ALOX12 inh inconclusive, IL-1B inflam inh -55*, DT40 TDP1 CPT inconclusive, DT40 TDP1 no CPT inconclusive and HT1080NT lethal -14%.
Screening COc1ccccc1NC(=O)c1cnc(SCC(=O)NCCc2ccccc2)n(C)c1=O returned HT1080 IDH1KD tx 2%, ALOX12 inh inconclusive, IL-1B inflam inh 10, DT40 TDP1 CPT 16µM*, DT40 TDP1 no CPT 10µM* and HT1080NT lethal 4%.
`COCCN(Cc1cc2c(C)cc(C)cc2nc1Cl)C(=O)c1ccccc1F` gave HT1080 IDH1KD tx 3%, ALOX12 inh 12%, IL-1B inflam inh 5, DT40 TDP1 CPT 10µM*, DT40 TDP1 no CPT 8.2µM* and HT1080NT lethal 8%.
`COc1cccc(NC(=O)c2c(-c3cnn(C)c3NCc3ccc(C#N)cc3)noc2C)c1` gave ALOX12 inh -10%.
